Records with an inconclusive call do not appear. The source made the active and inactive calls. Calls follow the shape of the full dose curve.
Molecular target: Thyrotropin receptor (Homo sapiens) (UniProt P16473)
Assay: qHTS assay to identify small molecule antagonists of the thyroid stimulating hormone receptor (TSHR) signaling pathway (AID 1259385); also: nearly all actives have a fitted effect of over 20% in size
Details: TSHR-HEK293 cAMP HTRF, TSH-stimulated antagonist mode; series mostly up to 92.4 µM
Procedure, shortened: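 Antagonist mode: compound-treated TSHR-expressing HEK293 cells were stimulated with 1.5 ng/mL TSH (final) in presence of Ro20-1724 for 30 min at RT. HTRF cAMP detection after 1 h; each compound tested at 15 concentrations, triplicate.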

Thyrotropin receptor (Homo sapiens), sequence (P16473 whole entry, looked up): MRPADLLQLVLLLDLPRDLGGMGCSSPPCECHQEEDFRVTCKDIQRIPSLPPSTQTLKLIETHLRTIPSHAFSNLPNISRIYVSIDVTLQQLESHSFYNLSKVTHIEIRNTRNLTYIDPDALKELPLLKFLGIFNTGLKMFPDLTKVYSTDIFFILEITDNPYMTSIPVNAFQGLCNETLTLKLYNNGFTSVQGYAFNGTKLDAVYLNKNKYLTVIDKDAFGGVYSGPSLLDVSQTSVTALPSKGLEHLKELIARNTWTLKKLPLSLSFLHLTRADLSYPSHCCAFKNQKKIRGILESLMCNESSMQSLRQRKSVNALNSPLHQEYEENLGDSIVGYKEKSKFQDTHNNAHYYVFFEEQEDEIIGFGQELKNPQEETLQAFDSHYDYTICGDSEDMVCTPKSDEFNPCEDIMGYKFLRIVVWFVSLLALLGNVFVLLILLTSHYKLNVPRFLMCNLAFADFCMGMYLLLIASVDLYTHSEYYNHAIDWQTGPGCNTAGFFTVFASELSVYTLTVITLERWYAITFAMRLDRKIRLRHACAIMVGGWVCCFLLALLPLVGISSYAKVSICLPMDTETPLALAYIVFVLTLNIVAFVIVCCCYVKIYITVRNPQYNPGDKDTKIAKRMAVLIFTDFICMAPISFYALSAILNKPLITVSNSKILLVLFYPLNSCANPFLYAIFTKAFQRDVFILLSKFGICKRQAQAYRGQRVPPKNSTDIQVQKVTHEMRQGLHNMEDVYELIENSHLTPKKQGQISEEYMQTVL

| Structure (SMILES) | outcome |
| --- | --- |
| O=C(Nc1ccc(Br)cc1)c1cc(Br)cc(Br)c1O | inactive |
| CCOCN(C(=O)CCl)c1c(C)cccc1CC | inactive |
| CCOC(=S)S | inactive |
| C=C(C)[C@H]1Cc2c(ccc3c2O[C@@H]2COc4cc(OC)c(OC)cc4[C@@H]2C3=O)O1 | inactive |
| CNC(=O)Oc1cccc2c1OC(C)(C)O2 | inactive |
| COP(=S)(OC)Oc1ccc([N+](=O)[O-])cc1 | inactive |
| Cc1cc(Cl)ccc1OCCCC(=O)O | inactive |
| CCC(CC)Nc1c([N+](=O)[O-])cc(C)c(C)c1[N+](=O)[O-] | inactive |
| CCCCOCCOP(=O)(OCCOCCCC)OCCOCCCC | inactive |
| NC(=S)Nc1ccccc1 | inactive |
| O=P(Oc1ccccc1)(Oc1ccccc1)Oc1ccccc1 | inactive |
| N#Cc1cc(Br)c(O)c(Br)c1 | inactive |
| CCN(CC)N=O | inactive |
| Nc1ccc(-c2ccccc2)cc1 | inactive |
| CN(C)c1ccc(C(=O)c2ccc(N(C)C)cc2)cc1 | inactive |
| CCCCCCCCC(=O)NCc1ccc(O)c(OC)c1 | inactive |
| C=CCN(CC=C)C(=O)C(Cl)Cl | inactive |
| CC(C)(OOC(C)(C)c1ccccc1)c1ccccc1 | inactive |
| CCC(C)(c1ccc(O)cc1)c1ccc(O)cc1 | inactive |
| CCCCCCOC(=O)c1ccccc1C(=O)OCCCCCC | inactive |
| CCCCC(CC)COC(=O)Cl (stereo unspecified) | inactive |
